Compound activity: PubChem BioAssay, The Scripps Research Institute Molecular Screening Center
Only some compounds are listed: those with a hit (about 3.5% of all), similar ones and a draw of the others.
FBW7 activator = FBW7 E3 ligase activators, primary screen, biochemical, AlphaScreen, human; F-box/WD repeat-containing protein 7 (Homo sapiens), Q969H0; AlphaScreen FBW7–phospho-cyclin E peptide binding, activator screen; normalized activity (activation), % at 26.1 µM; 650,000 compounds, 0.13% hits; AID 1259310, 2017; in the data active = normalized activity above about 1.9%;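 note: purified mutant Fbw7 with reduced substrate affinity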
MITF primary = MITF inhibitors, primary screen, biochemical, AlphaScreen, human | Microphthalmia-associated transcription factor (Homo sapiens), O75030 | AlphaScreen MITF homodimerization, bead proximity signal | inhibition, % at 2.6 µM | 650,000 compounds, 0.91% hits | AID 1259374, 2018; in the data active = inhibition above about 50%;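 note: 0% = vehicle wells with protein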
Target sequence (O75030 whole entry, looked up): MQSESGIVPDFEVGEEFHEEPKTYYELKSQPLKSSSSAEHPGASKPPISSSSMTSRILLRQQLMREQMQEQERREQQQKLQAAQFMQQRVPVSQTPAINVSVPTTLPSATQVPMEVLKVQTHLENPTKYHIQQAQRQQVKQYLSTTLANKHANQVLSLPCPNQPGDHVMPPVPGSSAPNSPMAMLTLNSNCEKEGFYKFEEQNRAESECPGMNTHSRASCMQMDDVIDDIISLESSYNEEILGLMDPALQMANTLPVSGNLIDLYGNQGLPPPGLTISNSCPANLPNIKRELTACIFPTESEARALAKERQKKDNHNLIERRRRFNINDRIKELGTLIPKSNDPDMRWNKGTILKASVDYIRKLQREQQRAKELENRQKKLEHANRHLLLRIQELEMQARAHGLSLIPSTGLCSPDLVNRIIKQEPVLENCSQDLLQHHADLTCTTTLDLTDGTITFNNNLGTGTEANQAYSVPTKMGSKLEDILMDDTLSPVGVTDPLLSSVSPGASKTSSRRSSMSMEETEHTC
GPR151 activ = activators of human GPR151, primary screen, cell-based, PathHunter beta-arrestin, luminescence; PathHunter beta-arrestin GPR151 cells; activation, % at 11.2 µM; 650,000 compounds, 1% hits; AID 1508602, 2020; in the data active = activation above about 4.9%;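 note: 0% = median of compound wells and 100% = cells with positive control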
TEAD-YAP block = TEAD-YAP interaction inhibition, primary screen, TEAD-YAP interaction inhibitor project, luminescence, HEK-TIYL cells; AID 1259422, 2018; TEAD-Gal4/YAP UAS-luciferase luminescence; 640,000 compounds, 1.4% hits; inhibition, % at 9.12 µM; in the data active = inhibition above about 32%;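 note: 0% = median of test compound wells and 100% = reference inhibitor wells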
An asterisk follows results filed as active.

What do the screens show for `Cc1ccc2nc(NC(=O)c3ccco3)sc2c1`?
FBW7 activator: 0; MITF primary: 9; GPR151 activ: -8; TEAD-YAP block: 78*

Results for O=C1C(=O)c2ncccc2-c2cccnc21 ?
FBW7 activator: -2; MITF primary: 57*; GPR151 activ: 0; TEAD-YAP block: 75*

What do the screens show for `COc1ccc(Nc2cc(C)nc3nc(C)nn23)c(OC)c1`?
FBW7 activator: 0; MITF primary: 13; GPR151 activ: -1; TEAD-YAP block: 8

What do the screens show for `COc1c(C)cccc1C(=O)NC(=S)Nc1ccc(CN2CCOCC2)cc1`?
FBW7 activator: 1; MITF primary: 11; GPR151 activ: -1; TEAD-YAP block: -4

Results for CC(=O)Nc1cccc(Oc2ccc3c(c2)C(=O)N(c2cccc(Cl)c2)C3=O)c1 ?
FBW7 activator: 0; MITF primary: -7; GPR151 activ: -6; TEAD-YAP block: 80*

What do the screens show for `CC(C)CCCC(C)C1CCC2C3C[C@@H](O)[C@@]4(O)C[C@@H](O)CC[C@]4(C)C3CC[C@]12C` (some centres not stated)?
FBW7 activator: 0; MITF primary: 5; GPR151 activ: -1; TEAD-YAP block: -5

What do the screens show for `Oc1ccc(C2=Nn3c(nnc3-c3ccccc3Cl)SC2)cc1O`?
FBW7 activator: 0; MITF primary: 5; GPR151 activ: -1; TEAD-YAP block: 63*

How did C=CCN1CCN(C(c2ccccc2)c2nnnn2C2CCCC2)CC1 (configuration not stated) do in these assays?
FBW7 activator: 1.9*; MITF primary: 15; GPR151 activ: 0; TEAD-YAP block: -3

How did CCCCOc1ccc(C(=O)N/C(=C/c2ccc([N+](=O)[O-])cc2)C(N)=O)cc1 do in these assays?
FBW7 activator: 0; MITF primary: 1; GPR151 activ: 0; TEAD-YAP block: 6

What do the screens show for `CC(C)CC(NCC(O)Cn1c2ccccc2c2ccccc21)C(=O)O` (configuration not stated)?
FBW7 activator: 0; MITF primary: -7; GPR151 activ: 1; TEAD-YAP block: 0

Results for O=[N+]([O-])c1ccc2c(c1)C1C=CCC1C(c1ccc(S(=O)(=O)N3CCOCC3)cc1)N2 (configuration not stated) ?
FBW7 activator: 0; MITF primary: 5; GPR151 activ: 0; TEAD-YAP block: 42*

Results for COc1cc(/C=C2\SC(=S)N(Cc3ccco3)C2=O)ccc1OCC(=O)O ?
FBW7 activator: 0; MITF primary: 3; GPR151 activ: -1; TEAD-YAP block: 8

How did Cc1ccc2nsnc2c1NC(=O)COc1ccc(Cl)cc1Cl do in these assays?
FBW7 activator: 0; MITF primary: 1; GPR151 activ: -1; TEAD-YAP block: 8

What do the screens show for `Oc1cccc(-c2cncc(-c3cccc4cccnc34)n2)c1`?
FBW7 activator: 0; MITF primary: -3; GPR151 activ: 1; TEAD-YAP block: 3

Results for CCN1/C(=C/c2scc(-c3ccccc3)[n+]2C)C=Cc2cc(C)ccc21 ?
FBW7 activator: -1; MITF primary: 9; GPR151 activ: 4; TEAD-YAP block: 80*

What do the screens show for `Oc1ccc(O)c(CN2CCCCCC2)c1`?
FBW7 activator: -1; MITF primary: 82*; GPR151 activ: -1; TEAD-YAP block: -2

How did Cc1cc(S(=O)(=O)O)ccc1N1N=C(C(=O)O)CC1=O do in these assays?
FBW7 activator: -2; MITF primary: 71*; GPR151 activ: 0; TEAD-YAP block: 2

How did CC1CCN(C(=O)c2ccc3nc(N4C(=O)CCC4=O)sc3c2)CC1 do in these assays?
FBW7 activator: 1.9*; MITF primary: 17; GPR151 activ: 0; TEAD-YAP block: -10

How did Cn1nccc1Nc1cccc(C(=O)NCc2ccccc2)n1 do in these assays?
FBW7 activator: 0; MITF primary: 5; GPR151 activ: 0; TEAD-YAP block: -9

Results for CN1CCCN(C(=O)C2CC23CCN(Cc2nc(-c4ccccc4)cs2)CC3)CC1 (configuration not stated) ?
FBW7 activator: 0; MITF primary: 6; GPR151 activ: 0; TEAD-YAP block: 3

How did COc1ccc(N2C(N)=C(C#N)C(c3ccc(F)cc3)C3=C2CCCC3=O)cc1 (configuration not stated) do in these assays?
FBW7 activator: 0; MITF primary: 6; GPR151 activ: -2; TEAD-YAP block: 51*
